# Substitutions are numbered along the chain they refer to.
# Key:
# Test in all cases: HT-SELEX; high values mean tight binding
# Details in all cases: protein: recombinant; vector His6-GST; dsDNA, one strand shown
# SALL4 ZFC4 WT (HT-SELEX) = molecular target: T1, SALL4 ZFC4 WT (HT-SELEX) (Mus musculus, UniProt Q8BX22 870-940)
# T1 sequence: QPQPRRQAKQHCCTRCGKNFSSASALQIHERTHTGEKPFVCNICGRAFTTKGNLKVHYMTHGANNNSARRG
# In short: (§1)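 In triplicate selections of up to 6 cycles, purified recombinant mouse SALL4 zinc finger cluster 4 (residues 870–940, 1 µg) was incubated 10 min at room temperature with library DNA (1.5 µg, then 200 ng) in 100 µl of 10 mM Tris–HCl pH 7.5, 50 mM NaCl, poly(dI-dC) and DTT, and complexes were captured on Ni2+ beads, washed and PCR-amplified. Sequencing was done on MiSeq with scanning for 6-mers. The binding signal is each canonical k-mer's read fraction, reported as fold change against the initial random library.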
# [1] = molecular target: T2, SALL4 ZFC4 R900W (HT-SELEX) (Mus musculus, UniProt Q8BX22 870-940, R900W)
# T2 sequence: T1 sequence with R31W
# In short: as §1
# [2] = molecular target: T3, SALL4 ZFC4 G921D (HT-SELEX) (Mus musculus, UniProt Q8BX22 870-940, G921D)
# T3 sequence: T1 sequence with G52D
# In short: as §1
Sequence,binding signal (SALL4 ZFC4 WT (HT-SELEX)),binding signal [1],binding signal [2]
AGTCCA,0.746 ± 0.0239 fold-change vs cycle 0,0.878 ± 0.0374 fold-change vs cycle 0,0.929 ± 0.0398 fold-change vs cycle 0
GAAGAA,1.38 ± 0.0779 fold-change vs cycle 0,1.56 ± 0.142 fold-change vs cycle 0,1.41 ± 0.156 fold-change vs cycle 0
GGGGAA,0.462 ± 0.0251 fold-change vs cycle 0,0.532 ± 0.0365 fold-change vs cycle 0,0.614 ± 0.0545 fold-change vs cycle 0
GAACTC,0.875 ± 0.0352 fold-change vs cycle 0,1.03 ± 0.0309 fold-change vs cycle 0,1.04 ± 0.0772 fold-change vs cycle 0
CAATGG,0.767 ± 0.067 fold-change vs cycle 0,0.849 ± 0.0267 fold-change vs cycle 0,0.923 ± 0.0362 fold-change vs cycle 0
CACTAA,1.22 ± 0.0467 fold-change vs cycle 0,1.38 ± 0.0225 fold-change vs cycle 0,1.29 ± 0.0518 fold-change vs cycle 0
AGCAAA,0.996 ± 0.0354 fold-change vs cycle 0,1.04 ± 0.0692 fold-change vs cycle 0,1.07 ± 0.0335 fold-change vs cycle 0
AAAGTT,1.85 ± 0.124 fold-change vs cycle 0,1.9 ± 0.107 fold-change vs cycle 0,1.7 ± 0.189 fold-change vs cycle 0
AACCAC,0.74 ± 0.0275 fold-change vs cycle 0,0.83 ± 0.0479 fold-change vs cycle 0,0.879 ± 0.0101 fold-change vs cycle 0
ATTCCG,0.646 ± 0.0192 fold-change vs cycle 0,0.697 ± 0.0273 fold-change vs cycle 0,0.798 ± 0.0236 fold-change vs cycle 0
CCTTCG,0.394 ± 0.0327 fold-change vs cycle 0,0.487 ± 0.0246 fold-change vs cycle 0,0.582 ± 0.0265 fold-change vs cycle 0
ATATGA,3.11 ± 0.303 fold-change vs cycle 0,2.07 ± 0.156 fold-change vs cycle 0,1.85 ± 0.196 fold-change vs cycle 0
TTAGAA,1.97 ± 0.0545 fold-change vs cycle 0,2.01 ± 0.0848 fold-change vs cycle 0,1.75 ± 0.166 fold-change vs cycle 0
CGGTGA,0.364 ± 0.0107 fold-change vs cycle 0,0.421 ± 0.0161 fold-change vs cycle 0,0.548 ± 0.0673 fold-change vs cycle 0
TTCCAA,1.24 ± 0.0535 fold-change vs cycle 0,1.32 ± 0.0456 fold-change vs cycle 0,1.29 ± 0.0721 fold-change vs cycle 0
